This is a sample that favours compounds with a hit; in the whole collection about 19% have one here.
HT1080 IDH1KD tx: kills HT-1080 cells with IDH1 knockdown; HT-1080 IDH1 knockdown viability, ATP luminescence, 48 h; Potency, µM (series often up to 46.1 µM), actives largely listed as cytotoxic; 360,000 tested, 2% active
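HT-1080-IDH1KD cells (IDH1 knocked down), 750/well in RPMI with 5% FBS, treated with compound 48 h at 37 degrees C. Viability by CellTiter-Glo luminescence, normalised to DMSO and no-cell wells; concentration-response curves classed.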
DT40 TDP1 CPT: DT40-hTDP1 cell growth loss with CPT | chicken DT40 Tdp1-/-;hTDP1 cells + 20 nM CPT, ATP luminescence, 48 h | AID 686979 | 420,000 tested, 12% active | Potency, µM (series often up to 46.2 µM), hits mostly inhibitors; also: nearly all actives have a fitted effect of over 55% in size
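Chicken DT40 Tdp1-/- cells stably complemented with human TDP1 were seeded at 400 cells/well in medium containing 20 nM camptothecin, exposed to pin-transferred compounds, and grown at 37 °C for at least 48 hr. Viability was read as ATP luminescence.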
IL1B secr inh: inflammasome signaling inhibition, IL-1 beta readout | THP-1 LPS/ATP IL-1B secretion, AlphaLISA, 16 h; hits give low values | activity change, % at 57.5 µM | 360,000 tested, 4.7% active; in the data active = activity change below about -50%; inconclusive = mostly about -30% to -49%
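THP-1 cells pretreated 1 hr with compounds (up to 57.5 uM final), then stimulated with LPS (250 ng/mL final) plus ATP (1.25 mM final); secreted IL-1B measured by AlphaLISA after 16 hr, decreased signal indicating inhibition.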
HT1080-NT tox: kills 2HG-producing HT-1080-NT fibrosarcoma cells. Potency, µM (highest dose often 46.1 µM), actives largely listed as cytotoxic. 360,000 tested, 1.6% active. HT-1080-NT fibrosarcoma viability, CellTiter-Glo ATP luminescence, 48 h. AID 686970;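 also: NT is the 2HG producing partner of a matched IDH1 knockdown line; nearly all actives have a fitted effect of over 55% in size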
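750 cells/well, RPMI + 5% FBS; 2 h settle, compound pin-transfer, 48 h at 37 degrees C. CellTiter-Glo 10 min RT, luminescence. Normalized to DMSO and media-only wells.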
TDP1 cell noCPT: qHTS for Inhibitors of human tyrosyl-DNA phosphodiesterase 1 (TDP1): qHTS in cells in absence of CPT. DT40 Tdp1-/- hTDP1 cells, no CPT, ATP luminescence, 48 h. Potency, µM (series often up to 46.2 µM), most hits filed as inhibitors. 420,000 tested, 15% active. AID 686978, 2013; also: nearly all actives have a fitted effect of over 55% in size
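Readout: luminescence from CellTiter-Glo after 30 min in the dark at RT. Cells: DT40 Tdp1-/- with stable hTDP1, 400/well. Exposure: compounds alone, ≥48 hr, 37 °C.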
A number is an active result; - = inactive; ? = inconclusive; . = no result given. Unless noted, calls follow the shape of the dose curve; as a rule, active = well fitted curve in the direction sought with a large enough effect; inconclusive = small, poorly fitted or top-dose-only effect, or another doubt; inactive = no such curve, though single readings can be large; an effect the other way counts as inactive or inconclusive.

SMILES	HT1080 IDH1KD tx	DT40 TDP1 CPT	IL1B secr inh	HT1080-NT tox	TDP1 cell noCPT
CN1CCN(c2ccc(-c3cccc4nccn34)cn2)CC1	-	?	-	-	?
COc1ccc(C(=O)CSc2nc3nn(-c4ccccc4)c(=O)c-3c3n2CCCCC3)c(OC)c1	-	?	-	-	?
COC(=O)c1cnn2c(C)c(Cc3c(C)cc(C)cc3C)c(C)nc12	.	?	.	.	-
COc1ccc(Cc2c(-c3ccccc3)nc3ccc(Br)cn23)c(C)c1	?	21µM	-	?	21µM
CCOc1ccccc1C1c2[nH]c3ccccc3c2C[C@H]2C(=O)N(C3CCN(Cc4ccccc4)CC3)CC(=O)N12 (stereo partly specified)	?	5.8µM	?	?	16µM
Cc1cccc(C(=O)Nc2cccc(C(=O)OCc3cc(=O)n4nc(C(C)C)sc4n3)c2)c1	.	?	.	.	15µM
COc1cc(CNC(=O)c2nc(Cn3nc(C)c(Br)c3C)no2)cc(OC)c1	-	29µM	-71	-	?
CC(C)n1cc(CN2CCC(Oc3ccc(C(=O)N4CCCCC4)cc3)CC2)cn1	-	-	-	-	-
CCN(CC(=O)N1CCN(c2ccccc2)CC1)S(=O)(=O)c1ccc(C)cc1	-	?	-	-	13µM
CSC1=C(C#N)C(c2ccc3c(c2)OCO3)C2=C(CCCC2=O)N1 (stereo unspecified)	-	?	-	-	-
Cc1ccc(CCNC(=O)c2cc3sccc3n2Cc2ccc(F)cc2)cc1	.	-	.	.	?
NC(Cc1c[nH]c2ccccc12)C(=O)Nc1ccccc1 (stereo unspecified)	-	-	-	-	-
Cc1ccc(NC(=O)CCN2CC(C)OC(C)C2)cc1 (stereo unspecified)	-	-	-	-	-
CSc1ncc(Cl)c(C(=O)Nc2ccccc2C)n1	-	-	-	-	-
C=Cc1ccc(Cn2nc(-c3ccc(C)cc3)ccc2=O)cc1	-	?	-79	-	?
c1ccc(Oc2cccc(OCCCCN3CCCC3)c2)cc1	-	?	-	-	18µM
CCOc1ccccc1/C=N\Nc1cnn(Cc2ccccc2)c(=O)c1Cl	-	23.1µM	?	-	?
CCc1ccc(-c2csc(NC(=O)C3CC(=O)N(c4ccc5c(c4)OCCO5)C3)n2)cc1 (stereo unspecified)	?	16.4µM	-	?	16.4µM
c1ccc(COc2cccc(-c3cc4nc(NCc5cccs5)ccn4n3)c2)cc1	7.3µM	?	-	?	?
COc1ccc(C(=S)N2CCN(c3ccccc3Cl)CC2)cc1OC	-	?	-	-	16µM
O=c1cc(-c2cccnc2)oc2c1ccc1ccccc12	-	?	.	-	23µM
CCn1c2ccccc2nc2cc3c(cc21)c(Cl)c(=O)c1ccccc13	21µM	8.2µM	-	?	5.8µM
Cc1ccc2occ(/C=N/NC(N)=S)c(=O)c2c1	-	?	-	-	26µM
COCC(=O)N1CCC2(CCN(Cc3cc(C(F)(F)F)cc(C(F)(F)F)c3)CC2)CC1	.	-	.	.	?
O=C(NCc1nnnn1-c1ccc(F)cc1)C1CC(=O)N(c2ccc(F)cc2)C1 (stereo unspecified)	-	-	-	-	-
O=C(/C=C/c1ccco1)Nc1ccc2c(c1)OCO2	21µM	?	-	13µM	?
O=C(C1CCN(C2CCN(C/C=C/c3ccccc3)CC2)CC1)N1CCOCC1	-	?	-	?	?
Cc1ccc(CNC(=O)c2cc3c(=O)n4ccccc4nc3n(Cc3ccco3)c2=N)cc1	-	13µM	-93.9	-	14.6µM
CC(NC(=O)C1CC2CCCC(C1)C2=O)c1ccccc1 (stereo unspecified)	-	-	-	-	-
Cc1cc(C)n(-c2ccc(C(=O)N3CCN(S(=O)(=O)c4cccc(Br)c4)CC3)cc2)n1	-	21µM	-	-	21µM

Assay outcomes (PubChem)
